Screening data deposited in PubChem BioAssay by The Scripps Research Institute Molecular Screening Center.
TEAD-YAP inh: TEAD-YAP interaction inhibition, primary screen, TEAD-YAP interaction inhibitor project, luminescence, HEK-TIYL cells; TEAD-Gal4/YAP UAS-luciferase luminescence; inhibition, % at 9.12 µM; 640,000 tested, 1.4% active; AID 1259422, 2018; in the data active = inhibition above about 32%
GPR151 activ: activators of human GPR151, primary screen, cell-based, PathHunter beta-arrestin, luminescence. PathHunter beta-arrestin GPR151 cells. activation, % at 11.2 µM. 650,000 tested, 1% active. AID 1508602, 2020; in the data active = activation above about 4.9%
FBW7 act: FBW7 E3 ligase activators, primary screen, biochemical, AlphaScreen, human; 650,000 tested, 0.13% active; normalized activity (activation), % at 26.1 µM; F-box/WD repeat-containing protein 7 (Homo sapiens), Q969H0; AlphaScreen FBW7–phospho-cyclin E peptide binding, activator screen; in the data active = normalized activity above about 1.9%;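 note: purified mutant Fbw7 with reduced substrate affinity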
Target sequence (Q969H0 whole entry, looked up): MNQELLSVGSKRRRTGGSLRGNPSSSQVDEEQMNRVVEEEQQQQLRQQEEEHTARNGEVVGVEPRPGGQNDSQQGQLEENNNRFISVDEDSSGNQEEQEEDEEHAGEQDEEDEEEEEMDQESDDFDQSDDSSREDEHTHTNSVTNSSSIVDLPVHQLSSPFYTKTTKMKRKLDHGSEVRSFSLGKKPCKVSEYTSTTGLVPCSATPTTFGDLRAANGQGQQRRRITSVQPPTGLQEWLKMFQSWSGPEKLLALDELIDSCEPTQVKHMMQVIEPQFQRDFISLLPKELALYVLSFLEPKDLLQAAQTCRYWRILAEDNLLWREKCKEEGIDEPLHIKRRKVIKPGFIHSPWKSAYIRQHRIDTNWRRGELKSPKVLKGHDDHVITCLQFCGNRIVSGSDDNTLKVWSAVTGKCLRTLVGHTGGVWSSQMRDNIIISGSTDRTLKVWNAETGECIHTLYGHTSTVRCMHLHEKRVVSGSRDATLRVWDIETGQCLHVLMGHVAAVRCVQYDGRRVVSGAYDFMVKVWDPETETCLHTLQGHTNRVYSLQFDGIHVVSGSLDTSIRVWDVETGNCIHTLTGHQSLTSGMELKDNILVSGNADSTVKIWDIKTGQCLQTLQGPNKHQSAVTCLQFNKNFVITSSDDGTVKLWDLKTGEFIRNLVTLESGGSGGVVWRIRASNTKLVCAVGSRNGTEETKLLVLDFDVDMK
MITF inh: MITF inhibitors, primary screen, biochemical, AlphaScreen, human | Microphthalmia-associated transcription factor (Homo sapiens), O75030 | AID 1259374, 2018 | AlphaScreen MITF homodimerization, bead proximity signal | inhibition, % at 2.6 µM | 650,000 tested, 0.91% active; in the data active = inhibition above about 50%
MITF inh conf: MITF inhibitors, retest of hits, confirmation, biochemical, AlphaScreen, triplicate | AlphaScreen MITF homodimerization, biotin/His-MITF beads | 4,700 tested, 16% active | shares compounds with MITF inh | inhibition, % at 2.6 µM;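 active = inhibition above a cutoff derived from the DMSO control wells, cut at about 28% in these data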;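 note: inhibitors lower the bead chemiluminescence by keeping MITF from dimerizing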
AlphaScreen DR: AlphaScreen optical interference compounds, dose response, counter-screen, biochemical, HTS. shares compounds with MITF inh. AlphaScreen optical interference counterscreen, cell-free. IC50, µM. 480 tested, 6% active. AID 1259373, 2018; call rule not given here
AlphaScreen intf2: AlphaScreen optical interference compounds, counter-screen for MITF inhibitor project, biochemical, triplicate; inhibition, % at 2.6 µM; shares compounds with MITF inh; AID 1259376, 2018; 4,700 tested, 7.6% active; LysRS AlphaScreen counterscreen, signal interference;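 active = inhibition above a cutoff derived from the DMSO control wells, cut at about 30% in these data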
A number is an active result; 0 = inactive; - = no result shown; ! = not confirmed by another sample. The list is not random: actives were taken first. Their share in the collection is about 3.5%.

SMILES	TEAD-YAP inh	GPR151 activ	FBW7 act	MITF inh	MITF inh conf	AlphaScreen intf2	others
CCC(C)(C)c1ccc(OCCOCCn2cncn2)c(Cl)c1	0	0	0	67	0	0
O=C(c1ccccc1F)N1CCN(c2ccc(-c3ccccn3)nn2)CC1	0	0	0	119	110	101
CCCNC(=O)c1cncc(-c2ccc(N3CCN(C)CC3)cc2)c1	0	0	0	0	-	-
COc1cc(N2CCOCC2)ccc1Nc1cc(NC(C)(C)c2ccccc2)c(C(F)(F)F)cn1	0	0	0	57.9	44.2	0	AlphaScreen DR=0
CN(c1ccc(Cl)cc1)S(=O)(=O)c1ccc2[nH]cc(C(=O)NCC3CCCO3)c(=O)c2c1 (configuration not stated)	0	0	0	0	-	-
COc1ccc(CN2CCN(Cc3c[nH]c4ccccc34)CC2)c(OC)c1OC	0	0	0	61.6	0	0
Nc1nnnn1/N=C/c1ccc(-c2ccc(F)c(Cl)c2)o1	0	0	0	83	0	0
COc1cc(CN2CCN(Cc3ccccc3C)CC2)cc(OC)c1OC	0	0	0	64.2	0	0
O=C1CCCN1CCCNc1nc(NCCCN2CCCC2=O)c2ncn(CCN3CCCC3=O)c2n1	0	0	0	0	-	-
O=C(O)c1ccc(/C=C/c2nc3ccccc3s2)cc1	0	0	0	0	-	-
COc1ccc(C(=O)Nc2cc(C)ccc2O)c(OC)c1	0	0	0	0	-	-
CCCCCSc1ncnc2c1c(-c1ccccc1)cn2-c1ccc(OC)cc1	0	0	0	0	-	-
Cc1c(C(=O)Nc2ccc(Oc3ccccc3)cc2)sc2ncn(CC(=O)N3CC(C)CC(C)C3)c(=O)c12 (configuration not stated)	0	0	0	0	-	-
COCCCNC(=O)CSc1nc2ccsc2c(=O)n1CCCCCC(=O)O	0	0	0	0	-	-
O=C(C1CCN(Cc2ccc(F)cc2)CC1)N1CCN(Cc2ccccc2)CC1	0	0	0	62	0	0
Nc1ccc(Cl)c(-c2nc3cc(Cl)ccc3o2)c1	0	0	0	0	-	-
CCCN(CCC)S(=O)(=O)c1ccc(C)c(C)c1	0	0	0	0	-	-
CC1CCCC(N2CCN(Cc3ccc4c(c3)OCO4)CC2)C1 (configuration not stated)	0	0	0	68	0	0
CCc1ccc(C2=NC(c3ccc(Cl)cc3)NC(c3cc(Cl)ccc3O)C2)cc1 (configuration not stated)	0	0	0	0	-	-
c1ccc(-n2cnc3c(NCCN4CCOCC4)nc(Nc4ncccn4)nc32)cc1	0	0	0	0	-	-
O=C(N1CCCCCC1)C12CC3CC(CC(Cl)(C3)C1)C2	0	0	0	0	-	-
O=C(NN=C1CCCC1)C(O)(c1ccccc1)c1ccccc1	0	0	0	0	-	-
C=CCC1(NCc2ccco2)CCN(C)CC1	0	0	0	63	0	0
COc1ccc(-n2c(SCC(=O)NCc3cccs3)nnc2-c2cccnc2)cc1	0	0	0	0	-	-
Cc1ccc(-n2c(-c3ccc(F)cc3)cn3c4c(=O)n(C)c(=O)n(C)c4nc23)cc1	0	0	0	0	-	-
SMILES	TEAD-YAP inh	GPR151 activ	FBW7 act	MITF inh	MITF inh conf	AlphaScreen intf2	others
COc1ccc(/C=C2\N=C(c3ccc4c(c3)OCO4)OC2=O)cc1Cl	0	0	0	69.3	73.5	0	AlphaScreen DR=0
O=C(CN1CCC(N2CCCCC2)CC1)NC(c1ccccc1)c1ccccc1	0	0	0	0	-	-
C=C(C)c1nc2ccc(-c3ccc4nc(C(=C)C)oc(=O)c4c3)cc2c(=O)o1	0	0	0	0	-	-
O=[N+]([O-])c1ccc(CN2CCC(N3CCN(CCO)CC3)CC2)cc1	0	0	0	53.2	0	0
COC(=O)c1ccc(/C=N/NC(=O)c2ccccn2)cc1	0	0	0	0	-	-
O=c1cc(-c2ccccn2)[nH][nH]1	0	0	0	114	110	101
COc1ccc(CN2CCN(CC3CC=CCC3)CC2)cc1OC (configuration not stated)	0	0	0	61	0	0
Clc1ccc(OCCCCN2CCNCC2)cc1	0	0	0	0	-	-
c1cc(CN2CCN(Cc3ccc4c(c3)OCO4)CC2)co1	0	0	0	66	0	0
Cc1cc(NC2CCCCC2)nc(-c2ccccc2O)n1	0	0	0	79	0	0
COC(=O)c1c(NC(=O)CSc2nnc3cc(C)c4ccccc4n23)sc2c1CCCC2	0	0	0	0	-	-
O=C(Cn1cc2c(n1)CCCC2)N1CCc2ccccc2C1	0	0	0	0	-	-
CN(C)CCNc1nc(C2COc3ccccc3O2)nc2ccc(-c3cn[nH]c3)cc12 (configuration not stated)	0	0	0	52!	64	0	AlphaScreen DR=0
c1ccc(CN2CCN(Cc3cccnc3)CC2)nc1	0	0	0	74	0	0
C=CCNCCCOc1ccc(C)cc1[N+](=O)[O-]	0	0	0	0	-	-
CCOC(=O)C1=C(O)CSC1=NC(=O)c1ccc(OC)cc1	0	0	0	51.9	0	0
CCCS(=O)(=O)N1CCN(Cc2ccc(OCc3ccccc3)c(OC)c2)CC1	0	0	0	64	0	0
COc1ccc(NC(=O)CC2S/C(=N/N=C3\CSC(=O)N3)NC2=O)cc1 (configuration not stated)	0	0	0	82.5	61.6	100.3
O=C(Cn1c(=S)[nH]c2ccccc2c1=O)N(CCO)Cc1ccccc1	0	0	0	63.0	0	0
CN(CCc1ccccn1)C(=O)c1ccc(F)cc1	0	0	0	77.2	0	0
Cc1cc(NC(=O)C(C)NCc2ccc(F)cc2)no1 (configuration not stated)	0	0	0	0	-	-
Cc1ccccc1CN1CCN(Cc2ccncc2)CC1	0	0	0	60.0	0	0
c1ccc(COc2ccc(OCCN3CCNCC3)cc2)cc1	0	0	0	70	0	0
Cc1[nH][nH]c(=O)c1C(c1ccccc1OCc1ccc(Br)cc1)c1c(C)[nH][nH]c1=O	0	0	0	66.2	45.9	0
CCc1ccc(CN2CCN(Cc3ccco3)CC2)cc1	0	0	0	71.0	0	0
Cc1cc(NC(=O)Cn2nnc(-c3ccccc3NC(=O)c3ccc(Cl)cc3)n2)no1	0	0	0	0	-	-
COc1ccc(-c2noc(CC(=O)Nc3cc(C)on3)n2)cc1	0	0	0	0	-	-
Fc1cccc(F)c1CN1CCN(Cc2ccc3c(c2)OCO3)CC1	0	0	0	59	0	0
